Sampled rows, rich in hits. Any-hit rate of the full collection: about 3.2%.
TexasRed fluor: counter-screen for TRb-SRC2 inhibitors: fluorescence interference; AID 1479; 280,000 compounds, 0.29% hits; TRb/SRC2 Texas Red total fluorescence interference; Potency, µM (top dose mostly 106 µM), inactives show at the highest dose fluorescence change, negative = quenching; active means well fitted curve in either direction with a large enough effect; inconclusive means small, poorly fitted or top-dose-only effect
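Human TRβ ligand-binding domain (0.6 uM) and Texas Red SRC2 peptide (20 nM) in Tris buffer with 1 uM T3 and 5% DMSO were incubated with pinned compound for 5 hr at ambient temperature. Total fluorescence was computed as S + 2P (555/632 nm).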
Tau fluor counter: counter-screen for tau fibril formation inhibitors; tau K18 P301L Alexa594 fluorescence, heparin fibrillization; Potency, µM (titrated, usually from 57.7 µM), for the others: top-dose activity change, negative = decrease; 280,000 compounds, 0.93% hits; further: nearly all actives have a fitted effect of over 55% in size
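Human K18 P301L tau (15 uM unlabeled plus 0.24 uM Alexa 594-labeled, final) in 100 mM sodium acetate pH 7 was mixed with compound and 20 uM heparin and incubated 6 hr at 37 C.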
Tau ThT inhib: blocks human tau fibril formation measured by thioflavin T; P10636; recombinant tau K18 P301L, heparin-induced fibrillization, ThT fluorescence; Potency, µM (doses to about 57.4 µM), without a hit: top-dose activity, negative = inhibition, usual class: inhibitors; 270,000 compounds, 2.1% hits; AID 1460; further: nearly all actives have a fitted effect of over 55% in size
Target sequence (P10636 561-689 P618L limits assumed): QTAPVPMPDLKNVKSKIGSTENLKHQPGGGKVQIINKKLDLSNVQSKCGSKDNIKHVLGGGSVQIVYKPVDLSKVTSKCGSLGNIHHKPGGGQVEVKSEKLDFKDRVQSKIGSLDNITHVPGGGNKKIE
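Fibril formation assay: tau K18 P301L at 15 uM with trace Alexa 594 label, heparin inducer 20 uM, pH 7 sodium acetate buffer, 37 C for 6 hr; endpoint ThT signal.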
TRb SRC2 PPI: disrupts binding of human TR beta to SRC2 | P10828 | TRbeta-SRC2 peptide binding, fluorescence polarization; receptor liganded with 1 µM T3 | Potency, µM (series often up to 106 µM), without a hit: top-dose activity change, negative = inhibition, actives largely listed as inhibitors | 280,000 compounds, 0.065% hits | AID 1469;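 further: plate controls were bound peptide for no effect and peptide without receptor for full effect; nearly all actives have a fitted effect of over 50% in size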
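Human TRb LBD (0.6 uM) plus Texas Red-labeled SRC2 peptide (20 nM), 1uM T3, 5% DMSO, 5 hr at ambient temperature. Decreased polarization (555/632 nm) flags inhibition; data normalized to free and bound peptide controls.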
Tau fibril FP: inhibitors of human tau fibril formation; P10636; K18 P301L tau heparin fibrillization, Alexa594 FP, 6 h; Potency, µM (series often up to 57.7 µM), without a hit: top-dose activity, negative = inhibition, usual class: inhibitors; 280,000 compounds, 0.39% hits; further: nearly all actives have a fitted effect of over 55% in size
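Recombinant K18 P301L […], labeled with Alexa 594 at 0.24 uM over 15 uM unlabeled; heparin inducer 20 uM final; 37 C, 6 hr; FP endpoint.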
RGS12 GoLoco inh: RGS12 GoLoco-Gai1 interaction inhibition; Gai1:RGS12 GoLoco peptide FP, rhodamine, 10 min; Potency, µM (top dose mostly 61.6 µM), for the others: top-dose activity, negative = inhibition, hits mostly inhibitors; 230,000 compounds, 0.44% hits; AID 880; active means well fitted inhibition curve with a large enough effect, not every such curve was filed as active; inactive means no such curve, though single readings can be large or run the other way; further: nearly all actives have a fitted effect of over 30% in size
Target sequence (P63096 whole entry, looked up): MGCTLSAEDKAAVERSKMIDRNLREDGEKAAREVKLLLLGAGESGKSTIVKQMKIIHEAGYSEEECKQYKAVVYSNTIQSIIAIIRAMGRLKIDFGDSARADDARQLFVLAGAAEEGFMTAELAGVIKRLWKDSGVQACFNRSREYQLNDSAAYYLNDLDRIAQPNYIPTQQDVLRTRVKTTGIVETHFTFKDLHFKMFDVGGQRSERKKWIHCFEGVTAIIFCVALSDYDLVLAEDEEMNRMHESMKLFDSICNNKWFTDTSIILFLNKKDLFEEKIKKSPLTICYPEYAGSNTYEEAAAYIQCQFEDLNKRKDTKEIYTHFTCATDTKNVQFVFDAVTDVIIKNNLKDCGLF
An asterisk follows results filed as active; ! = a repeat was not active; [ ] = remark or other dose. Unless noted, the call rests on the fitted dose curve; in most records, active means well fitted curve in the direction sought with a large enough effect; inconclusive means small, poorly fitted or top-dose-only effect, or another doubt; inactive means no such curve, though single readings can be large; an effect the other way counts as inactive or inconclusive. Unless noted, on the % scale 0 is the no-effect control and ±100 the full control effect; potency means the concentration at half of the fitted maximal effect.

`c1ccc(C2CC2)c(OCC2=NCCN2)c1` gave TexasRed fluor 44.7µM*![fluorescent], Tau fluor counter -1.4%, Tau ThT inhib 1.3%, TRb SRC2 PPI inconclusive, Tau fibril FP 6.1% and RGS12 GoLoco inh -1.3%.
For CN1CCN(c2ccc(N)c(N3CCN(C)CC3)c2)CC1 the results were TexasRed fluor 18.4%, Tau fluor counter inconclusive, Tau ThT inhib 28.2µM*, TRb SRC2 PPI -21.2%, Tau fibril FP inconclusive and RGS12 GoLoco inh -61.2%.
Cn1c[n+](C)cc1C(O)c1ccccc1 (stereo not drawn) was read as TexasRed fluor -4.8%, Tau fluor counter 10.6%, Tau ThT inhib 8.3%, TRb SRC2 PPI 0.1%, Tau fibril FP 3.6% and RGS12 GoLoco inh 14.1µM*.
For C[N+]1(C)[C@@H]2CC[C@H]1CC(OC(=O)C(CO)c1ccccc1)C2 (stereo partly drawn) the results were TexasRed fluor -0.4%, Tau fluor counter 3.3%, Tau ThT inhib 2.3%, TRb SRC2 PPI 3.2%, Tau fibril FP 9.4% and RGS12 GoLoco inh 0.6%.
C#CCN1C(=O)COc2cc(F)c(N3C(=O)C4=C(CCCC4)C3=O)cc21 was read as TexasRed fluor -12.1%[201 µM] and TRb SRC2 PPI -3.5%[201 µM].
Screening COc1cc2c(cc1O)C[C@@H]1c3c(cc(O)c(OC)c3-2)CCN1C returned RGS12 GoLoco inh -0.1%[14.2 µM].
Screening Cc1nc2ccccc2cc1C[N+]12CN3CN(CN(C3)C1)C2 returned RGS12 GoLoco inh 3.7%[14.2 µM].
Screening CCOP(=S)(OCC)SC(CCl)N1C(=O)c2ccccc2C1=O (stereo not drawn) returned TexasRed fluor -3.3%[201 µM] and TRb SRC2 PPI -4.2%[201 µM].
Screening COc1ccc(Nc2nc(N)nc(CSc3nc4ccccc4s3)n2)cc1 returned TexasRed fluor -2.7%, Tau fluor counter 15.8µM*[quencher], Tau ThT inhib inconclusive, TRb SRC2 PPI -1.2% and Tau fibril FP -0.6%.
For CCC[CH2][Sn]([Cl])([CH2]CCC)[CH2]CCC the results were TexasRed fluor 1.4%[201 µM] and TRb SRC2 PPI 8.2%[201 µM].
For Cc1ccc(/C=C2/C(=O)NC(=O)N(C)C2=O)cc1 the results were TexasRed fluor 0.8%, Tau fluor counter -2.6%, Tau ThT inhib inconclusive, TRb SRC2 PPI -4.3%, Tau fibril FP -16.3% and RGS12 GoLoco inh 12.7%.
For C/C=C1/C[N@@+]2(C)CC[C@]34C(=C(C=O)[C@H]1C[C@H]32)Nc1ccccc14 the results were TexasRed fluor -1.9%, Tau fluor counter 2.7%, Tau ThT inhib -2.3%, TRb SRC2 PPI -4.3%, Tau fibril FP -2.0% and RGS12 GoLoco inh 6.31µM*.
`CCCN1CCc2cccc3c2C1Cc1ccc(O)c(O)c1-3` (stereo not drawn) gave TexasRed fluor -6.7%, Tau fluor counter 17.8µM*[quencher], Tau ThT inhib 14.1µM*, TRb SRC2 PPI 2.3%, Tau fibril FP 31.6µM* and RGS12 GoLoco inh 21.7%.
`CCOc1cccc(=NC2CCCCC2)c2c(C)n(C)c(C)c12` gave TexasRed fluor 3.1%, Tau fluor counter -4.5%, Tau ThT inhib 12.6µM*, TRb SRC2 PPI -2.6%, Tau fibril FP 0.4% and RGS12 GoLoco inh 8.4%.
`Cc1cccc(N2C(=O)NC(=O)/C(=C\c3ccc4c(c3)CCCN4Cc3ccccc3)C2=O)c1` gave TexasRed fluor 10.2%, Tau fluor counter -15.0%, Tau ThT inhib inconclusive, TRb SRC2 PPI 12.3%, Tau fibril FP -14.3% and RGS12 GoLoco inh -35.1%.
`CN1C(=O)NC(=O)/C(=C\c2ccc([N+](=O)[O-])o2)C1=O` gave TexasRed fluor 14.1%, Tau fluor counter -20.9%, Tau ThT inhib 28.2µM*, TRb SRC2 PPI 3.1%, Tau fibril FP inconclusive and RGS12 GoLoco inh 23.8%.
Nc1ccc2nonc2c1[N+](=O)[O-] was read as TexasRed fluor -1.5%, Tau fluor counter -3.0%, Tau ThT inhib -10.8%, TRb SRC2 PPI -4.5%, Tau fibril FP 2.8% and RGS12 GoLoco inh 14.1µM*.
CC(C)NC(=O)N1CC(=O)N(c2cc(Cl)cc(Cl)c2)C1=O was read as TexasRed fluor -0.2%[201 µM] and TRb SRC2 PPI 3.6%[201 µM].
For Cc1ccc(N)c(C)c1 the results were TexasRed fluor -1.3%, TRb SRC2 PPI -6.0% and RGS12 GoLoco inh -3.6%.
CCN(CC)c1ccc(/C=C2\C(=O)NC(=O)N(Cc3ccco3)C2=O)cc1 was read as TexasRed fluor inconclusive, Tau fluor counter 2.7%, Tau ThT inhib inconclusive, TRb SRC2 PPI inconclusive, Tau fibril FP -3.5% and RGS12 GoLoco inh 210.7%.
Screening CCN1CCN(c2ccc(N)cc2)CC1 returned TexasRed fluor 1.4%, Tau fluor counter inconclusive, Tau ThT inhib 25.1µM*, TRb SRC2 PPI -8.3%, Tau fibril FP inconclusive and RGS12 GoLoco inh 5.0%.
Screening O=P(O)(OP(=O)(O)c1ccccc1)c1ccccc1 (tested in a mixture with another compound) returned RGS12 GoLoco inh -2.3%[14.2 µM].
`O=C1C(Cl)=C(Cl)C(=O)C(Cl)=C1Cl` gave TexasRed fluor -10.5%, Tau fluor counter 14.1µM*[quencher], Tau ThT inhib 1.41µM*, TRb SRC2 PPI -2.7%, Tau fibril FP 1.41µM* and RGS12 GoLoco inh 0.224µM*.
CCCCN1C(=O)/C(=C/c2ccc(N(C)C)cc2)C(=O)N(Cc2ccco2)C1=O was read as TexasRed fluor 39.8µM*[fluorescent], Tau fluor counter -10.5%, Tau ThT inhib inconclusive, TRb SRC2 PPI inconclusive, Tau fibril FP -12.4% and RGS12 GoLoco inh 156.8%.
CC(C)Oc1ccc(Cc2c(O)[nH]c(=O)[nH]c2=O)cc1 was read as TexasRed fluor -0.9%, Tau fluor counter -9.0%, Tau ThT inhib inconclusive, TRb SRC2 PPI -7.0%, Tau fibril FP inconclusive and RGS12 GoLoco inh 5.2%.
O=C1OC(c2cc(I)c(O)c(I)c2)(c2cc(I)c(O)c(I)c2)c2ccccc21 was read as TexasRed fluor inconclusive, Tau fluor counter 7.08µM*[quencher], Tau ThT inhib 12.6µM*, TRb SRC2 PPI 13.1%, Tau fibril FP inconclusive and RGS12 GoLoco inh -49.6%.
`CN1C(=O)NC(=O)/C(=C/c2ccc([N+](=O)[O-])o2)C1=O` gave TexasRed fluor 7.2%, Tau fluor counter -28.6%, Tau ThT inhib 12.6µM*, TRb SRC2 PPI 0.0%, Tau fibril FP inconclusive and RGS12 GoLoco inh -23.7%.
`N#CC(C#N)=NNc1ccc(OC(F)(F)F)cc1` gave TexasRed fluor -5.6%, Tau fluor counter inconclusive, Tau ThT inhib 7.94µM*, TRb SRC2 PPI -7.4%, Tau fibril FP inconclusive and RGS12 GoLoco inh 3.0%.
